Assay results from ChEMBL document CHEMBL3988442, “University of Dundee, Small-Polar-MMV Screening Library” (2021).
Screen size: about 53,000 compounds; about 900 (1.7%) showed an effect of 50% or more. Shown is part of a subset that was picked to be rich in strong results.

These molecules were tested on Mycobacterium tuberculosis (assay: Cornell - Phenotypic assay to identify agents that inhibit growth of Mycobacterium tuberculosis). Settings: 10 mM as filed; unlikely as a test dose.
Type: functional
Parameters: scale not given: direction of the effect not stated beside the values
`O=C(NCCNc1ncccn1)c1ccc(Br)cc1` was tested, and the “Percent Effect” value was -16.37%. In the case of `CC(=O)Nc1nccn1Cc1ccccc1Cl`, the “Percent Effect” value is reported as 15.67%. In the case of `COCCN1CC2(CCN(C(=O)c3ccno3)CC2)c2ccccc21.O=C(O)C(F)(F)F`, the “Percent Effect” value is reported as -25.4%. With `Cc1ccc(NCc2cccc3cn[nH]c23)cc1OC1CCOC1` (stereo not drawn) the “Percent Effect” value was 50.19%. With `CC(C)Sc1ncccc1C(=O)NCc1ccc(O)cc1` the “Percent Effect” value was -23.95%. `CN1CCOC(c2cncc(CCC(=O)N(C)C)n2)C1` (stereo not drawn) was tested, and the “Percent Effect” value was -44.27%. In the case of `CCn1nnc(NCc2cc(Br)cc(Br)c2OC)n1`, the “Percent Effect” value is reported as 31.18%. For `Fc1ccc(C(NCc2nnc(C3CC3)o2)C2CCC2)cc1` (stereo not drawn), the “Percent Effect” value was 14.86%. For `O=C(c1ccccn1)N1CCC(Oc2cccnc2)CC1`, the “Percent Effect” value was -17.68%. For `O=C(c1ccncn1)N1C[C@H]2CCC[C@@]2(COCC2CCOCC2)C1`, the “Percent Effect” value was 2.154%. With `CNc1cc(C)nc(-c2cc(NC3CCNCC3)nc3[nH]ccc23)n1` the “Percent Effect” value was 12.28%. For `COCc1nc2c(o1)CN(C(=O)NCc1ccccc1)C2`, the “Percent Effect” value was -49.74%. For `CCCn1ncc(-c2ccnc(NC3CCSC3)n2)c1C` (stereo not drawn), the “Percent Effect” value was -4.809%. In the case of `CNc1ccnc(NCC(=O)Nc2cc(C)ccc2OC)n1`, the “Percent Effect” value is reported as -15.75%. With `CNC(=O)C1(C)CN(c2nnc(C)c3ccccc23)CCO1` (stereo not drawn) the “Percent Effect” value was 14%. With `Cc1ccc(OCC(=O)NS(=O)(=O)Cc2ccccc2)cc1` the “Percent Effect” value was 7.336%. With `Cc1ccc(C(=O)N2CCSCC2)cc1NC(=O)NCCO` the “Percent Effect” value was 4.458%. `CCCC(C#N)NC(=O)c1cc(Br)c2c(c1)OCCO2` (stereo not drawn) was tested, and the “Percent Effect” value was 14.39%. With `CN(C)C1COC2(CCN(Cc3ccncc3)CC2)C1` (stereo not drawn) the “Percent Effect” value was 9.126%. `CCS(=O)(=O)NCCCNc1cc(N2CCCC2CO)ncn1` (stereo not drawn) was tested, and the “Percent Effect” value was 22.16%. `CC(C)(C)c1csc(CCNC(=O)C(c2ccccc2)n2cnnn2)n1` (stereo not drawn) was tested, and the “Percent Effect” value was 11.39%. `CC(C)(NC(=O)c1coc(COc2cccc(F)c2)n1)C(N)=O` was tested, and the “Percent Effect” value was 8.84%. `CC(Nc1cccc(COCc2ccco2)c1)C(=O)NC(N)=O` (stereo not drawn) was tested, and the “Percent Effect” value was 25.61%. For `O=C(NC1CC1)C1(Cc2ccccc2-c2ccncc2)CCOCC1`, the “Percent Effect” value was -4.384%. `Cl.O=C(NC1CCCC1)c1ccnc(C2CCNCC2)c1` was tested, and the “Percent Effect” value was 56.56%. In the case of `CC(C)(C(N)=O)S(=O)(=O)c1ccc(Br)cc1`, the “Percent Effect” value is reported as 7.461%. In the case of `CCC1CCCCN1C(=O)Cn1nc(-c2cc(C)oc2C)cc(N)c1=O` (stereo not drawn), the “Percent Effect” value is reported as 52.47%. With `CC(C)c1nn(C)c(N(C)C)c1CNC1CCN(C2CC2)CC1.Cl` the “Percent Effect” value was 42.5%. `CCNC(=O)[C@@H]1CN(Cc2ccccc2)C[C@H]1C(=O)c1ccc(F)cc1` was tested, and the “Percent Effect” value was 56.73%. For `CN(C)CC(=O)N1CC2(CCN(C(=O)Nc3ccccc3)C2)C1.O=C(O)C(F)(F)F`, the “Percent Effect” value was -36.23%. In the case of `CC(CNC(=O)c1ccc(C#N)cc1)N1CCc2ccccc21` (stereo not drawn), the “Percent Effect” value is reported as 20.43%. In the case of `COCc1nc2cc(NCc3nc(C)cs3)ccc2o1`, the “Percent Effect” value is reported as 107.4%. With `O=C(CS(=O)(=O)Cc1cc(Cl)c2c(c1)OCO2)N1CCCCCC1` the “Percent Effect” value was -3.371%. With `CN(C)c1ncc(CN2CCCC(Nc3ccc4c(c3)OCCO4)C2)s1` (stereo not drawn) the “Percent Effect” value was 37%. For `CCCNC(=O)C(C)n1nc(-c2ccc(C)o2)cc(N)c1=O` (stereo not drawn), the “Percent Effect” value was 66.1%. For `CN(C)C(=O)CN1CCCC(c2nccnc2-c2cccc(Cl)c2)C1` (stereo not drawn), the “Percent Effect” value was 27.94%. In the case of `CCCc1cc(=O)n(CC(=O)NCCOC)c(-n2nc(C)cc2C)n1`, the “Percent Effect” value is reported as 61.91%. In the case of `CCN1CCN(Cc2c(C3CCCC3)[nH]c3ncccc23)CC1`, the “Percent Effect” value is reported as 74.68%. `CN1CCOC(C)(C(=O)Nc2nccs2)C1` (stereo not drawn) was tested, and the “Percent Effect” value was -67.22%. In the case of `CC(=O)N1CCC2(CCN(S(=O)(=O)c3ccccc3)CC2)C1`, the “Percent Effect” value is reported as -13.67%. `O=C(NCC1CC1)c1nnc2ccc(Cl)cc2n1` was tested, and the “Percent Effect” value was 99.3%. `Cc1cnc(CN(C)C2CCN(Cc3sc(C)nc3C)C2)o1` (stereo not drawn) was tested, and the “Percent Effect” value was -24.44%. With `COc1cccc2c3c(c(=O)n(C)c12)CCC(C)(C)O3` the “Percent Effect” value was 52.61%. `COc1ccc2c(c1)OCC(Cc1cc(C(=O)N3CCCC3)ccn1)C2` (stereo not drawn) was tested, and the “Percent Effect” value was 3.952%. In the case of `COCCN(C)C[C@@H]1CN(C(=O)c2ccc(OC)c(F)c2)C[C@@H]1CO`, the “Percent Effect” value is reported as 3.272%. In the case of `Cc1noc(C)c1S(=O)(=O)N1CCc2nc(C3CCNCC3)ncc2C1.Cl`, the “Percent Effect” value is reported as 6.846%. With `COCCN1C(=O)[C@H]2CC[C@@H]1CN(Cc1nnc(C3CC3)o1)C2` the “Percent Effect” value was -7.325%. `O=C(COc1coc(CN2CCCCC2)cc1=O)c1ccc(Cl)cc1` was tested, and the “Percent Effect” value was 53.44%. For `CC1CCC(NS(=O)(=O)CC(=O)NC(C2CC2)C2CC2)CC1` (stereo not drawn), the “Percent Effect” value was -19.5%. For `CC(C)NC(=O)NCC(Cc1ccc(F)cc1)C(N)=O` (stereo not drawn), the “Percent Effect” value was -16.75%. `COCCN1CCN(Cc2nc(-c3ccoc3)no2)CC1` was tested, and the “Percent Effect” value was -27.89%. With `O=C(Nc1cccc(OCc2ccc(F)cc2)c1)C1COCCO1` (stereo not drawn) the “Percent Effect” value was 107.1%. For `CC(Cn1cccn1)NCc1csc2c1CCCC2` (stereo not drawn), the “Percent Effect” value was -0.7044%. `COCc1nn(Cc2ccc(Br)s2)c(=O)o1` was tested, and the “Percent Effect” value was 6.613%. In the case of `CCOc1ccc(NC(=O)c2cc(C)c(C)o2)cc1CO`, the “Percent Effect” value is reported as 22.28%. In the case of `CS(=O)(=O)N1CCCC12CCCN(S(=O)(=O)c1cc(F)cc(F)c1)C2` (stereo not drawn), the “Percent Effect” value is reported as 2.906%. In the case of `CCOC(=O)CN1CC(c2nc(-c3ccsc3)no2)C1.O=C(O)C(=O)O`, the “Percent Effect” value is reported as 51.67%. For `CCc1cc(NCCN2CCNC2=O)n2nccc2n1`, the “Percent Effect” value was -6.964%. `c1cnc(CC2COCCN(C3CCCCC3)C2)cn1` (stereo not drawn) was tested, and the “Percent Effect” value was 63.08%. With `Cc1cc(C)n2ncc(CN3C[C@@H](O)[C@H](Oc4ccccc4)C3)c2n1` the “Percent Effect” value was 0.3545%. For `CC(C)N1CCO[C@H]2CN(Cc3cc[nH]n3)C[C@H]21.O=C(O)C(F)(F)F.O=C(O)C(F)(F)F`, the “Percent Effect” value was -4.182%. For `COc1cc(C2CC(=O)Oc3cc(C)[nH]c(=O)c32)ccc1O` (stereo not drawn), the “Percent Effect” value was 15.79%. In the case of `CCC(CC)C(=O)N1CCN(Cc2nc3ccccc3c(=O)[nH]2)CC1`, the “Percent Effect” value is reported as 5.405%. With `Cn1ccc(C2CCCCCN2C(=O)c2cccnc2)n1` (stereo not drawn) the “Percent Effect” value was -55.79%. For `CS(=O)(=O)N1CC(c2nc(N)ncc2-c2ccc(F)cc2)C1`, the “Percent Effect” value was 26.29%. For `Cc1nn(C)c(N2CCCN(C)CC2)c1CNC(=O)CC1CCCC1`, the “Percent Effect” value was 23.58%. `CC(C)c1ccc(NC(=O)Cn2cc(I)cn2)cc1` was tested, and the “Percent Effect” value was 64.63%. In the case of `CN(C)S(=O)(=O)N1CC(c2nc(-c3ccsc3)no2)C1`, the “Percent Effect” value is reported as 18.06%.
